In PubChem BioAssay AID720597 (Broad Institute, 2013):
Measured potencies and affinities stand elsewhere.

What follows are compounds tested against NAD-dependent protein deacylase sirtuin-5, mitochondrial (Homo sapiens) (UniProt Q9NXA8) (assay: blockers of sirtuin-5 peptide desuccinylation – biochemical, fluorescence imaging, cherry-pick, set 6, dose response (AID 720597;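 note: lower AMC signal can also come from blocking the trypsin step; 0% = median of neutral control wells and -100% = median of positive control wells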)). Conditions: Purified SirT5, succinyl-peptide-AMC/trypsin fluorescence; series mostly up to 15 µM; activity change, negative = inhibition: at the top concentration;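 active = fitted half-maximal dose no more than twice the top valid tested dose, for compounds that lower signal; inconclusive = fit invalid, or curve flat with activity between -70 and -30; inactive = potency past limit, curve flat within ±30, or signal increasing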.
NAD-dependent protein deacylase sirtuin-5, mitochondrial (Homo sapiens), sequence (Q9NXA8 whole entry, looked up): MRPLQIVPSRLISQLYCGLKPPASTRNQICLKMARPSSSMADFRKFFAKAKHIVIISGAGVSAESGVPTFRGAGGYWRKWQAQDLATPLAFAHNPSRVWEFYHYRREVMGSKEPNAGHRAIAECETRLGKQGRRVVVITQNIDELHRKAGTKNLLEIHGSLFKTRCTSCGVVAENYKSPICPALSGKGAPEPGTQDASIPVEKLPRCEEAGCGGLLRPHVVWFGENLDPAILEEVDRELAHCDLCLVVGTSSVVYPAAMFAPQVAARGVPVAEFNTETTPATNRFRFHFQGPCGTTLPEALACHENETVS

Activity change, negative = inhibition, inactive:
C[C@H]1CN([C@@H](C)CO)C(=O)c2cc(NC(=O)Cc3ccccc3)ccc2O[C@@H]1CN(C)Cc1ccc(Oc2ccccc2)cc1 -6.95%, Cc1ccccc1S(=O)(=O)N[C@H]1CC[C@@H](CCn2cc(Cc3ccccc3)nn2)O[C@H]1CO 1.59%, Cc1ccc(S(=O)(=O)Nc2ccc3c(c2)C(=O)N([C@@H](C)CO)C[C@H](C)[C@H](CN(C)S(=O)(=O)c2ccccc2)OCCCC[C@@H](C)O3)cc1 5.12%, Cc1ccc(S(=O)(=O)N(C)C[C@@H]2OCc3ccccc3-c3c(n(C)c4ccccc34)C(=O)N([C@H](C)CO)C[C@@H]2C)cc1 -22% [at 16 µM], C[C@@H]1CN([C@@H](C)CO)C(=O)c2cc(C#CCN(C)C)cnc2O[C@@H]1CN(C)Cc1ccncc1 -5.47%, CO[C@@H]1CN(C)C(=O)c2ccc(NS(C)(=O)=O)cc2OC[C@@H](C)N(Cc2nccs2)C[C@H]1C -9.11%, COCC(=O)N1C[C@@H]2[C@H](c3ccccc31)[C@H](CO)N2Cc1cc(F)ccc1F 20.2%, CC(C)CC#Cc1cnc2c(c1)C(=O)N([C@H](C)CO)C[C@H](C)[C@H](CN(C)CC1CCOCC1)O2 -7.96%, CCN1[C@@H]2c3ccc(-c4ccccc4)c(=O)n3C[C@@H]2[C@@H](CO)[C@@H]1C(=O)NCc1ccccc1 -19.4%, COc1ccc(NC(=O)N(C)C[C@@H]2Oc3ccc(NS(=O)(=O)c4ccc(F)cc4)cc3C(=O)N([C@@H](C)CO)C[C@@H]2C)cc1 -16.2%, C[C@H](CO)N1C[C@H](C)[C@@H](CN(C)C(=O)NC2CCCCC2)Oc2cc(C#Cc3ccc(F)cc3)ccc2S1(=O)=O -9.23%
